We go through nine molecules from PubChem BioAssay (Tox21).

SMILES strings stand for the structures. Values joined by “and” are separate entries in the source; they are usually repeats but may differ in a detail not shown here. Equal values may be shown once. Inconclusive results are not listed. Where a structure was tested more than once in an assay, its records may differ in their call. Active and inactive are the calls of the source. Unless noted, calls come from the whole dose curve; as a rule, active = well fitted curve in the direction sought with a large enough effect in the repeat runs; inconclusive = weak or mixed curves; inactive = no such curve, though single readings can be large; an effect the other way counts as inactive or inconclusive.

A short description of experiment [1]: qHTS assay to identify small molecule agonists of the vitamin D receptor (VDR) signaling pathway - cell viability counter screen (AID 743224). Note: nearly all actives have a fitted effect of over 50% in size. Note: potency is the fitted concentration of half-maximal effect. The essentials: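 Counter screen run in the same wells as the VDR-bla reporter assay: CellTiter-Glo luminescence, 30 min at room temperature, after 16 h compound treatment at 37C of cells pre-plated for 4 h.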
(In general: qHTS replaces the single test concentration by a dilution series.)

A short description of experiment [2]: qHTS assay to identify small molecule antagonists of the vitamin D receptor (VDR) signaling pathway - cell viability counter screen (AID 743225). Note: nearly all actives have a fitted effect of over 50% in size. The procedure, abridged:
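Read-out: CellTiter-Glo luminescence measured 30 min after reagent addition at room temperature. Cells were VDR-bla HEK 293T exposed 16 h at 37C, 5% CO2, to compound with 3 nM final calcitriol agonist.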

Experiment [3] in a line: qHTS assay to identify small molecule agonists of the NFkB signaling pathway - cell viability counter screen (AID 1159515; calls by dose curve; note: nearly all actives have a fitted effect of over 55% in size; note: potency is the fitted concentration of half-maximal effect). The essentials: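 Read by CellTiter-Glo luminescence (30 min, room temperature) in the wells also used for the beta-lactamase FRET read. ME-180 NFkB-bla cells at 2,000 per well were plated overnight, then exposed to compound for 5 hr at 37 C.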
A short description of experiment [4]: qHTS assay to identify small molecule agonists of the endoplasmic reticulum stress response signaling pathway (AID 1159516; active = well fitted activation curve with a large enough effect in the signal ratio in the repeat runs, not every such curve was filed as active; the % refers to the signal ratio). The essentials: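 Ratiometric FRET readout (405 nm excitation; 460 and 530 nm emission) of a beta-lactamase gene driven by the ER stress response element, after 2 hr substrate loading. HeLa ESRE-bla cells were seeded overnight and treated with compounds for only 5 hr at 37 C.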

A short description of experiment [5]: qHTS assay to identify small molecule agonists of the endoplasmic reticulum stress response signaling pathway - cell viability counter screen (AID 1159517; calls by dose curve; note: series mostly up to about 61 µM; nearly all actives have a fitted effect of over 50% in size). The procedure, abridged: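 After overnight attachment, ESRE-bla HeLa cells were treated with Tox21 library compounds for 5 hr. CellTiter-Glo luminescence, read 30 min post-addition at room temperature, reported viability.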

Experiment [6] is described as follows: qHTS assay to identify small molecule antagonists of the retinoid-related orphan receptor gamma (ROR-gamma) signaling pathway - cell viability counter screen (AID 1159520). Note: nearly all actives have a fitted effect of over 50% in size. Note: potency is the fitted concentration of half-maximal effect. The procedure, abridged:
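Cytotoxicity was read from cellular ATP (CellTiter-Glo luminescence) after 16 hr at 37 C with 1 uM doxycycline induction. The inducer was added 2 hr after compound transfer to Tet-on ROR gamma CHO cells.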

The target of experiment [7] is Nuclear receptor ROR-gamma (Homo sapiens) (UniProt P51449). Put plainly: qHTS assay to identify small molecule antagonists of the retinoid-related orphan receptor gamma (ROR-gamma) signaling pathway (AID 1159521; note: nearly all actives have a fitted effect of over 50% in size; note: potency is the fitted concentration of half-maximal effect). The procedure, abridged: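 CHO Tet-on RORγ, RORE-luc reporter. Cpd 2 h pre-incubation, then dox hyclate 1 uM final, 16 h, 37 C/5% CO2. ONE-Glo luminescence; decrease = antagonist.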

Experiment [8] can be described thus: qHTS assay to identify small molecule agonists of the AP-1 signaling pathway - cell viability counter screen (AID 1159525; calls by dose curve; note: nearly all actives have a fitted effect of over 55% in size; note: potency is the fitted concentration of half-maximal effect). The essentials: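 Intracellular ATP by Cell Titer Glo luminescence (30 min, RT) in the same ME-180 AP-1-bla wells after the 5 h compound exposure at 37 °C. Normalised to tetra n-octyl ammonium bromide and DMSO controls.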
A short description of experiment [9]: qHTS assay to identify small molecule agonists of the AP-1 signaling pathway (AID 1159526; calls by dose curve).
Experiment [10] is described as follows: qHTS assay to identify small molecule agonists of the RXR signaling pathway - cell viability counter screen (AID 1159529). Note: nearly all actives have a fitted effect of over 50% in size. Note: potency is the fitted concentration of half-maximal effect. The procedure, abridged:
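HEK 293T RXRa-bla cells, 2% CS-FBS; 5 h settle; cpd 16 h 37 C, 5% CO2; CellTiter-Glo 30 min RT, luminescence. Tetraoctyl ammonium bromide as positive control.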

Experiment [11] is described as follows: qHTS assay to identify small molecule antagonists of the retinoid acid receptor (RAR) signaling pathway - cell viability counter screen (AID 1159551). Note: nearly all actives have a fitted effect of over 35% in size. Note: potency is the fitted concentration of half-maximal effect. The procedure, abridged: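 Cytotoxicity counter screen: ATP content quantified by CellTiter-Glo luminescence in C3RL4 cells treated 6 hr at 37 C with compound and retinol (1 uM final). Cells plated at 1,000/well and cultured overnight before dosing.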

Experiment [12] is described as follows: qHTS assay to identify small molecule antagonists of the retinoic acid receptor (RAR) signaling pathway (AID 1159552; note: nearly all actives have a fitted effect of over 50% in size; note: potency is the fitted concentration of half-maximal effect). The procedure, abridged: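 Cells of the C3RL4 line were seeded, incubated overnight, then dosed with compounds in DMSO followed immediately by retinol (1 uM final). Six hours later luciferase detection reagent went in; signal was measured after 30 min at RT.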

Experiment [13] can be described thus: qHTS assay to identify small molecule agonists of the retinoic acid receptor (RAR) signaling pathway (AID 1159553). The procedure, abridged: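 Luminescence was measured 30 min after luciferase reagent addition at room temperature. Before that, C3RL4 reporter cells (1,000 per well, plated overnight) were treated with compound for 6 hr at 37 C and 5% CO2.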
Experiment [14] addresses Retinoic acid receptor RXR-alpha (Homo sapiens) (UniProt P19793). Briefly: qHTS assay to identify small molecule agonists of the RXR signaling pathway (AID 1159527; calls by dose curve; note: nearly all actives have a fitted effect of over 35% in size). The essentials: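 Read-out: beta-lactamase FRET ratio (405 nm excitation, 460 and 530 nm emission) after 2 hr substrate loading at room temperature. Cells were RXR-alpha-UAS-bla HEK 293T treated with compounds for 16 hr in 2% charcoal-stripped FBS medium.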

A short description of experiment [15]: qHTS assay to identify small molecule antagonists of the estrogen related receptor (ERR) signaling pathway - cell viability counter screen (AID 1224818). Note: series mostly up to about 46 µM. The procedure, abridged: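 Cytotoxicity counter screen: fluorescence from CellTiter-Fluor, added after 17.5 h compound exposure at 37 C and read 30 min later. ERR cell line seeded at 2,000 cells/well, preincubated 6 h before dosing.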

Experiment [16] in a line: qHTS assay to identify small molecule antagonists of the estrogen related receptor (ERR) signaling pathway (AID 1224819). The procedure, abridged:
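LOPAC library screened for antagonism as reduced One-Glo luminescence in ERR reporter cells (2,000/well). Compounds were added after 6 h pre-incubation and left 18 h at 37C; reading followed a 30 min room-temperature reagent step.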

Experiment [17] is described as follows: qHTS assay to identify small molecule agonists of the estrogen related receptor (ERR) signaling pathway (AID 1224820). The essentials: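 Following a 6 h settling period, 2,000 ERR cells per well receive DMSO-dissolved compounds by pin tool and incubate 18 h at 37 C; agonist activity is scored from One-Glo luminescence read 30 min post-addition.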
The test system of experiment [18] is estrogen-related receptor alpha (ERRalpha) with PGC-1alpha coactivator, human. Put plainly: qHTS assay to identify small molecule antagonists of the estrogen related receptor signaling pathway with the pleiotropic PPARgamma coactivator (PGC) (AID 1224821; calls by dose curve). The essentials:
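Screening used NTP's PGC/ERR cells, dosed via pin tool with compound in DMSO alongside positive and negative controls. After 18 h at 37 C, One-Glo reagent sat 30 min at room temperature before luminescence detection.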

Experiment [19] in a line: qHTS assay to identify small molecule antagonists of the estrogen related receptor signaling pathway with the pleiotropic PPARgamma coactivator (PGC) cell viability counter screen (AID 1224822; note: series mostly up to about 46 µM). The essentials:
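Viability counter-screen read by fluorescence intensity after 30 min with CellTiter-Fluor at 37 C; PGC/ERR reporter cells were exposed to compounds for 17.5 h at 37 C following a 6 h preincubation.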

Experiment [20] in a line: qHTS assay to identify small molecule agonists of the estrogen related receptor signaling pathway with the pleiotropic PPARgamma coactivator (PGC) (AID 1224823). The procedure, abridged:
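In this quantitative high-throughput screen, an 18 h, 37 C treatment of PGC/ERR cells with compounds in DMSO preceded a One-Glo luminescence read taken after 30 min at room temperature.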

Retinoic acid receptor RXR-alpha (Homo sapiens), sequence (P19793 whole entry, looked up): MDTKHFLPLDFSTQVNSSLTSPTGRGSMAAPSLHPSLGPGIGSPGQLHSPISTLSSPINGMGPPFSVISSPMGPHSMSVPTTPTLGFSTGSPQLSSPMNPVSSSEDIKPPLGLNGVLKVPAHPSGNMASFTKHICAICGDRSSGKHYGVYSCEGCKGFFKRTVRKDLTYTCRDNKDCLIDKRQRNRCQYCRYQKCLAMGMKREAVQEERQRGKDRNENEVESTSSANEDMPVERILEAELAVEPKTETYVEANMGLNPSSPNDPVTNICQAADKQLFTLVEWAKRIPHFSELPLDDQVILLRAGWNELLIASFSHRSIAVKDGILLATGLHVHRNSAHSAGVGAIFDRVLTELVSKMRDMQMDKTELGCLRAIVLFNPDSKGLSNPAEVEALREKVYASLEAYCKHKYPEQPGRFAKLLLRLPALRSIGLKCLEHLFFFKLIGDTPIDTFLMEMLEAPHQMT

Take `OCCOc1ccccc1`: the Potency entry in experiment [1], in [2], in experiment [3], in experiment [5], in [6] and in experiment [7] was “inactive” throughout. Also, the Potency result in experiment [8], in [9], in [10], in [11], in [12] and in experiment [13] was “inactive” each time. In experiment [4], the call was inactive.
As to `CCC(=O)C(CC(C)N(C)C)(c1ccccc1)c1ccccc1` (stereo not given), the Potency in experiment [3] is 43.8 µM (active) and inactive; in experiment [7] it was 48.8 µM (active); in experiment [10], 43.8 µM (active). Also, the molecule was called inactive in experiment [4]. Besides, the Potency result in experiment [5], in experiment [6], in experiment [8], in experiment [9], in experiment [11] and in experiment [12] was “inactive” throughout. Moreover, the Potency entry in experiment [13] was “inactive”.
Take `O=c1[nH]c(=O)n(Cl)c(=O)n1Cl`: the Potency entry in experiment [1], in experiment [2], in [3], in experiment [5], in experiment [6] and in experiment [7] was “inactive” each time. Also, the Potency result in experiment [8], in [9], in experiment [14], in [10] and in experiment [11] was “inactive” each time. Also, the molecule was classed as inactive in experiment [4].
As for `COc1ccccc1N`, the Potency result in [1], in experiment [2], in experiment [3], in experiment [5], in experiment [6] and in [7] was “inactive” each time. Besides, the Potency result in [8], in experiment [9], in experiment [10], in experiment [11], in experiment [12] and in experiment [13] was “inactive” throughout. In addition, the result in experiment [4] was inactive.
`O=P1(N(CCCl)CCCl)NCCCO1` (stereo not given): the Potency entry in experiment [1], in experiment [2], in experiment [3], in experiment [5], in [6] and in [7] was “inactive” each time. Besides, the Potency result in [8], in experiment [9], in experiment [10], in experiment [11] and in experiment [19] was “inactive” in each case. The molecule was called inactive in experiment [4], in [15], in experiment [16], in experiment [17], in experiment [18] and in [20].
Regarding `O=S(=O)(O)O`, the Potency entry in [1], in [2], in [3], in experiment [5], in experiment [6] and in [8] was “inactive” each time. In addition, the Potency result in experiment [9], in experiment [10] and in experiment [11] was “inactive” each time. Besides, in [4], the result was inactive.
As to `C=CCOC(Cn1ccnc1)c1ccc(Cl)cc1Cl` (stereo not given), the Potency was 54.9 µM (active) and inactive in [1]; 21.8 µM (active) and 29.8 µM (active) in [7]. Besides, the Potency result in experiment [2], in experiment [3], in [5], in experiment [6], in [8] and in experiment [14] was “inactive” in each case. The Potency entry in experiment [10] and in experiment [11] was “inactive” throughout.
For `CCCC[n+]1cccc(C)c1`, the Potency entry in [1], in [2], in [3], in [5], in experiment [6] and in [7] was “inactive” in each case. Besides, the Potency entry in experiment [8], in [9], in [10] and in [11] was “inactive” each time. Further, in experiment [4], the molecule was classed as inactive.
Turning to `CCCCCCCCCCCCCCCCn1cc[n+](C)c1`, the Potency in [3] is 44.6 µM (active) and inactive and 24.6 µM (active); in experiment [6], “inactive and 61.7 µM (active) and 30.7 µM (active)”; in experiment [8], “inactive and 21.9 µM (active)”; in experiment [11], “inactive and 61.7 µM (active) and 43.4 µM (active)”; in [12], “inactive and 27.6 µM (active) and 13.7 µM (active)”. Moreover, in experiment [4], the result was inactive. The Potency result in experiment [9] and in experiment [13] was “inactive” throughout.
